In PubChem BioAssay (EPA / NIEHS):
Records with an inconclusive call do not appear. Active and inactive are the calls of the source. The calls were made as follows, unless noted: active = hit-call score of the fitted dose curve at least 0.9, where 1 is the maximum; inconclusive = response in the unintended direction; inactive = score below 0.9.

Columns and labels:
[1] = Tanguay_ZF_120hpf_BRAI_legacy: (Legacy) Oregon State University Tanguay Lab 120 Hour Post-fertilization zebrafish Assay for Brain Malformation (AID 2283641)
How it was run: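 Static exposure of staged wild-type embryos until 120 hpf, kept at 28C with light excluded and final DMSO of 0.64% (vol/vol). Presence or absence of brain malformation was noted under brightfield; mortality precluded scoring.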

[2] = Tanguay_ZF_120hpf_SOMI_legacy: (Legacy) Oregon State University Tanguay Lab 120 Hour Post-fertilization zebrafish Assay for Somite Malformation (AID 2283647)
How it was run: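 Somitogenesis defects are recorded as binary calls in whole larvae at 120 hpf after continuous static chemical exposure starting at 6 hpf in dechorionated 5D embryos. DMSO serves as negative control and baseline.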

[3] = Tanguay_ZF_120hpf_PFIN_legacy: (Legacy) Oregon State University Tanguay Lab 120 Hour Post-fertilization zebrafish Assay for Pectoral Fin Malformation (AID 2283648);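 also: each larva judged yes or no for fin defect by brightfield with dead larvae skipped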
How it was run: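 Pectoral fin malformation was recorded as a binary endpoint at 120 hpf in wild-type Tropical 5D larvae, which had been dechorionated and exposed statically from 6 hpf at 28C in 0.64% DMSO. Dead embryos were excluded.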

[4] = Tanguay_ZF_120hpf_CIRC_legacy: (Legacy) Oregon State University Tanguay Lab 120 Hour Post-fertilization zebrafish Assay for Circulatory Malformation (AID 2283651)
How it was run: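 Binary circulatory-malformation call at 120 hpf via brightfield imaging, relative to DMSO controls. Embryos (5D strain, chorion removed) received static, light-shielded exposure at 28C.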

[5] = Tanguay_ZF_120hpf_TRUN_legacy: (Legacy) Oregon State University Tanguay Lab 120 Hour Post-fertilization zebrafish Assay for Truncated Body (AID 2283655)
How it was run: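 Single dechorionated zebrafish embryos received test chemical from 6 hpf in 0.64% DMSO, kept at 28C. At 120 hpf, brightfield inspection noted any truncated body.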

[6] = Tanguay_ZF_120hpf_CFIN_legacy: (Legacy) Oregon State University Tanguay Lab 120 Hour Post-fertilization zebrafish Assay for Caudal Fin Malformation (AID 2283649)
How it was run: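 Single dechorionated 5D wild-type embryos are dosed at 6 hpf (final DMSO 0.64%) and held statically at 28C. Caudal fin malformation is recorded as present or absent at 120 hpf under brightfield, excluding dead embryos.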

[7] = Tanguay_ZF_120hpf_SWIM_legacy: (Legacy) Oregon State University Tanguay Lab 120 Hour Post-fertilization zebrafish Assay for Swim Bladder Malformation (AID 2283654);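 also: swim bladder malformation in each larva scored yes or no under brightfield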
How it was run: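 Scoring is binary for swim bladder defects at 120 hpf, by brightfield inspection of zebrafish larvae. Embryos were exposed singly from 6 hpf after pronase dechorionation, at 28C with 0.64% DMSO; mortality excluded scoring.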

[8] = Tanguay_ZF_120hpf_PIG_legacy: (Legacy) Oregon State University Tanguay Lab 120 Hour Post-fertilization zebrafish Assay for Pigmentation Malformation (AID 2283650)
How it was run: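 Pigment malformation recorded as a binary call at 120 hpf in zebrafish (Tropical 5D) exposed singly from 6 hpf after pronase dechorionation. Static, sealed, 28C exposure, 0.64% DMSO; mortality excludes scoring; positive-direction fit against DMSO.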

[9] = read-out: solute carrier (SLC22A6), SLC22A6 (gene 9356); assay: LTEA_HepaRG_SLC22A6: Life Technologies and Expression Analysis (LTEA) Assay for solute carrier (SLC22A6) using HepaRG (AID 2283653; active = hit-call score of the fitted dose curve at least 0.9, where 1 is the maximum; inactive = score below 0.9); conditions: mRNA level, 48 h; actives raise or lower the signal
Method: LTEA_HepaRG is a cell based, multiplexed-readout assay that uses HepaRG, a human liver cell line, with measurements taken at 48 hours after chemical dosing on a 96-well plate.LTEA_HepaRG_SLC22A6 is one of 102 assay component(s) measured in the LTEA HepaRG cell culture assay. It is a marker of NR mediated transport.Data from the assay component LTEA_HepaRG_SLC22A6 was analyzed into 1 endpoint. This assay endpoint, LTEA_HepaRG_SLC22A6, was analyzed with bidirectional fitting relative to DMSO as the negative control and baseline of activity. Using a type of inducible reporter, measures of mRNA induction for gain or loss-of-signal activity can be used to understand regulation of transcription factor activity. To generalize the intended target to other relatable targets, this assay endpoint is annotated to the transporter intended target family, where the subfamily is organic anion transporter.
A total of 1060 chemcials from the ToxCast library were tested in eight-point concentration-response experiments. Cell culture and cytotoxicity assays were conducted at Thermo Fisher Scientific's Custom Services facility (Madison, WI). A single lot of human HepaRG cells (Thermo Fisher Scientific, Frederick, MD) was used for the cell culture experiments. 96-well format collagen type I coated plates of human HepaRG cells were prepared using established methods. Briefly, cryopreserved HepaRG cells were thawed, plated at a density of approximately 100,000 cells/well in HepaRG Thaw, Plate, and General Purpose media (HPRG770, Thermo Fisher Scientific), and incubated for 48 hours. 0.5% DMSO was selected as vehicle control to balance the requisite need of DMSO in HepaRG cultures to maintain differentiation (for example, baseline metabolism, proportions of hepatocytes vs. cholangiocytes), while enabling further hepatic receptor pathway activation (for example, PXR and CAR) in response to chemical exposure. 48 hours after plating, the culture medium was replaced with HepaRG Serum-Free Incudtion Media. Cells were exposed to each test chemical in duplicate and maintained in CO2 incubators for another 48 hours. Chemical plates were thawed to room temperature and 200x concentrations of treatment groups were prepared. 8-point conentration-reponse curves were made with the highest exposure at 100 uM, followed by half-log dilutions, all in 0.5% DMSO. Each test plate contained variouse controls, induction positive controls (1mM phenobarbital), cytotoxicity positive controls ([…] aflatoxin B1), vehicle controls (0.5% DMSO), and total lysis controls (0.5% DMSO). Cell morphology images were taken using an Essen IncuCyte FLR automated microscope, with six 96-well plates imaged in about 24 minutes. Images were captured and exported and JPEG files. Spent culture media was transfered to black-well plates for the LDH assay, and remaining media was sorted at -80 C for later use. Cells were treated with RLT buffer and frozen until shipped for gene expression analysis. Total RNA was isolated from the cell suspension in 75 uL of Buffer RLT (Qiagen, Germantown, MD 20874) by Quintiles/Expression Analysis (Durham, NC) using a custom isolation procedure. Total RNA from each plate well was transferred to a preamplification plate. Fluidigm's 96.96 Dynamic ArrayTM (Fluidigm, Amsterdam, the Netherlands) technology was used for gene expression analyses by quantitative reverse transcription polymerase chain reaction (qRT-PCR, performed by Quintiles/Expression Analysis, Durham, NC)89. Standard TaqManTM Assays (Applied Biosystems/ThermoFisher Scientific, Foster City, CA) were used to assess the expression of 93 genes selected based on their selectivity and sensitivity to important hepatic receptors known to be modulated by environmental chemicals; importance in human hepatocyte functionality; and hepatotoxicity. […]

For Nc1nc(N)c2nc(CNc3ccc(C(=O)N[C@@H](CCC(=O)O)C(=O)O)cc3)cnc2n1, the outcome [1] was “inactive”, the outcome [2] was “inactive” and the outcome [3] was “inactive”. The outcome [4] was “inactive” and the outcome [5] was “inactive”.

With Cc1nc(C)nc(N2C[C@@H](C)N(c3ccnc([C@@H](C)O)n3)[C@@H](C)C2)n1 the outcome [1] was “inactive”, the outcome [2] was “inactive” and the outcome [3] was “inactive”. The outcome [6] was “inactive”, the outcome [4] was “inactive” and the outcome [7] was “inactive”. The outcome [5] was “inactive”.

In the case of CCOC(=O)C(C)(C)Oc1ccc(Cl)cc1, the outcome [1] is reported as “inactive”, the outcome [2] is reported as “inactive” and the AC50 [6] is reported as 69.7 µM (active). The outcome [8] was “inactive”, the outcome [4] was “inactive” and the outcome [7] was “inactive”. The AC50 [5] was 65.3 µM (active).

In the case of CCCCCCCCCCO, the outcome [1] is reported as “inactive”, the outcome [2] is reported as “inactive” and the outcome [3] is reported as “inactive”. The outcome [6] was “inactive”, the outcome [4] was “inactive” and the outcome [5] was “inactive”.

With O=C(OCCCCCOC(=O)c1ccccc1)c1ccccc1 the outcome [1] was “inactive”, the outcome [2] was “inactive” and the outcome [3] was “inactive”. The outcome [6] was “inactive”, the outcome [4] was “inactive” and the outcome [7] was “inactive”. For the same molecule, the outcome [5] was “inactive”.

With CCOc1ccc2c(c1)C(C)=CC(C)(C)N2 the outcome [1] was “inactive”, the outcome [2] was “inactive” and the outcome [3] was “inactive”. For the same molecule, the outcome [6] was “inactive”, the outcome [4] was “inactive” and the outcome [7] was “inactive”. The outcome [5] was “inactive”.

For NCCO, the outcome [1] was “inactive”, the outcome [2] was “inactive” and the outcome [3] was “inactive”. For the same molecule, the outcome [6] was “inactive”, the outcome [4] was “inactive” and the outcome [5] was “inactive”.

In the case of OC[C@@H](O)[C@@H](O)[C@H](O)[C@H](O)CO, the outcome [1] is reported as “inactive”, the outcome [2] is reported as “inactive” and the outcome [3] is reported as “inactive”. For the same molecule, the outcome [6] was “inactive” and the outcome [7] was “inactive”.

For Cc1oc(-c2ccccc2)nc1CCOc1cccc2c1ccn2CCC(=O)O, the outcome [1] was “inactive”, the outcome [2] was “inactive” and the outcome [3] was “inactive”. For the same molecule, the outcome [4] was “inactive”, the outcome [7] was “inactive” and the outcome [5] was “inactive”.

In the case of COc1cc(C=O)ccc1O, the AC50 [1] is reported as 44.7 µM (active), the outcome [2] is reported as “inactive” and the AC50 [3] is reported as 42.8 µM (active). The outcome [6] was “inactive”, the outcome [9] was “inactive” and the AC50 [5] was 50 µM (active).

With O=C(N[C@@H](Cc1ccccc1)[C@@H](O)C(=O)N1C[C@@H](O)[C@@H](O)C1)c1cc2cc(Cl)ccc2[nH]1 the outcome [1] was “inactive”, the outcome [2] was “inactive” and the outcome [3] was “inactive”. For the same molecule, the outcome [6] was “inactive”, the outcome [4] was “inactive” and the outcome [7] was “inactive”. For the same molecule, the outcome [5] was “inactive”.

With Cc1ccccc1Cl the outcome [1] was “inactive”, the outcome [2] was “inactive” and the outcome [3] was “inactive”. The outcome [6] was “inactive”, the outcome [4] was “inactive” and the outcome [7] was “inactive”. The outcome [5] was “inactive”.

With COc1ccc(C)cc1N the outcome [1] was “inactive”, the outcome [2] was “inactive” and the outcome [3] was “inactive”. For the same molecule, the outcome [6] was “inactive”, the outcome [4] was “inactive” and the outcome [7] was “inactive”. The outcome [5] was “inactive”.

For Cc1ccc(C)c(C)c1, the outcome [1] was “inactive”, the outcome [2] was “inactive” and the outcome [6] was “inactive”. For the same molecule, the outcome [8] was “inactive”, the outcome [4] was “inactive” and the outcome [9] was “inactive”. For the same molecule, the outcome [7] was “inactive” and the outcome [5] was “inactive”.

In the case of Cc1cccc([N+](=O)[O-])c1C, the outcome [1] is reported as “inactive”, the outcome [2] is reported as “inactive” and the outcome [3] is reported as “inactive”. The outcome [6] was “inactive”, the outcome [4] was “inactive” and the outcome [5] was “inactive”.

In the case of O=c1c(O)c(-c2ccc(O)c(O)c2)oc2cc(O)cc(O)c12, the outcome [1] is reported as “inactive”, the outcome [2] is reported as “inactive” and the outcome [3] is reported as “inactive”. For the same molecule, the outcome [6] was “inactive”, the outcome [4] was “inactive” and the outcome [7] was “inactive”. The outcome [5] was “inactive”.

In the case of CCCCC(CC)COC(=O)CC(C(=O)OCC(CC)CCCC)S(=O)(=O)O (stereo unspecified), the outcome [1] is reported as “inactive”, the outcome [2] is reported as “inactive” and the outcome [3] is reported as “inactive”. The outcome [6] was “inactive”, the outcome [4] was “inactive” and the outcome [7] was “inactive”. For the same molecule, the outcome [5] was “inactive”.

With COC(=O)c1ccc(O)cc1 the outcome [1] was “inactive”, the outcome [2] was “inactive” and the outcome [3] was “inactive”. The outcome [6] was “inactive”, the outcome [4] was “inactive” and the outcome [7] was “inactive”. The outcome [5] was “inactive”.

In the case of FC(F)(F)C(F)(F)C(F)(F)C(F)(F)C(F)(F)C(F)(F)CCI, the outcome [1] is reported as “inactive”, the outcome [2] is reported as “inactive” and the outcome [3] is reported as “inactive”. For the same molecule, the outcome [6] was “inactive”, the outcome [4] was “inactive” and the outcome [7] was “inactive”. The outcome [5] was “inactive”.

For CC(=O)Oc1ccccc1C(=O)O, the outcome [1] was “inactive”, the outcome [3] was “inactive” and the outcome [6] was “inactive”. For the same molecule, the outcome [4] was “inactive” and the outcome [5] was “inactive”.

In the case of CC(CO)OC(C)CO (stereo unspecified) (tested in a mixture with another compound), the outcome [3] is reported as “inactive”, the outcome [6] is reported as “inactive” and the outcome [7] is reported as “inactive”. The outcome [5] was “inactive”.

For Nc1ccc(S(=O)(=O)c2ccc(N)cc2)cc1, the outcome [2] was “inactive”, the outcome [3] was “inactive” and the outcome [6] was “inactive”. For the same molecule, the outcome [8] was “inactive”, the outcome [4] was “inactive” and the outcome [7] was “inactive”. The outcome [5] was “inactive”.

For Nc1ccccc1N, the outcome [2] was “inactive”, the outcome [3] was “inactive” and the outcome [6] was “inactive”. For the same molecule, the outcome [4] was “inactive” and the AC50 [5] was 10.9 µM (active).
